Compounds without any hit were thinned out: in the full panel of roughly 79,000, 15% have a hit. Unmarked numbers belong to inactive results. Active and inactive are the calls of the source. Rule as the data show it: active = growth inhibition above about 70%; inactive = the rest.
Assays:
[1] = NCI Yeast Anticancer Drug Screen. Data for the rad50 strain (AID 155);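 also: 0% = growth of vehicle-only cultures of the same strain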; conditions: S. cerevisiae rad50 strain growth inhibition; at 50.0 µM; active compounds read high
In short: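 A DNA repair-deficient yeast mutant serves as the test organism; compound-induced growth inhibition is calculated against vehicle-treated cells.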

[2] = NCI Yeast Anticancer Drug Screen. Data for the mec2-1 strain (AID 157); conditions: S. cerevisiae mec2-1 strain, at 50.0 µM, active compounds read high
In short: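 Strain: mec2-1 (DNA repair/cell cycle alteration). Compound exposure, then growth measured; inhibition expressed relative to vehicle.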

[3] = NCI Yeast Anticancer Drug Screen. Data for the sgs1 mgt1 strain (AID 161);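 also: 0% = growth of cultures given vehicle only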; conditions: S. cerevisiae sgs1 mgt1 strain, at 50.0 µM, active compounds read high
In short: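 Inhibition of yeast growth, normalised to vehicle-treated controls, is reported for a strain bearing genetic alterations in DNA damage repair.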

[4] = NCI Yeast Anticancer Drug Screen. Data for the cln2 rad14 strain (AID 165);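 also: 0% = growth equal to vehicle treated cultures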; conditions: S. cerevisiae cln2 rad14 strain, at 50.0 µM, active compounds read high
In short: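 Compounds are applied to the cln2 rad14 yeast strain, and growth is then compared with that of vehicle-treated cultures to give inhibition.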

[5] = NCI Yeast Anticancer Drug Screen. Data for the bub3 strain (AID 167); conditions: S. cerevisiae bub3 mutant strain, at 50.0 µM, active compounds read high
In short: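 Inhibition values come from growth of compound-treated mutant yeast normalised to vehicle-treated controls.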

[6] = NCI Yeast Anticancer Drug Screen. Data for the mlh1 rad18 strain (AID 175); conditions: S. cerevisiae mlh1 rad18 strain growth inhibition; at 50.0 µM; active compounds read high
In short: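 Read-out is yeast growth inhibition, calculated against vehicle-only controls. The compound was applied to a strain engineered with DNA damage repair alterations.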

SMILES | growth inhibition [1] | growth inhibition [2] | growth inhibition [3] | growth inhibition [4] | growth inhibition [5] | growth inhibition [6]
OC1CC2CCCCC2CC1Cl (configuration not stated) | 6.15% | 1.35% | 0.7% | -16.6% | -19.1% | 5.5%
O=C(NC1c2ccccc2Oc2ccccc21)OCCCCl | -11.2% | -3.1% | 2.15% | -7.05% | 7.8% | -5.1%
O=C(Nc1ccc(S(=O)(=O)N2CCCCC2)cc1)OC1CCCCC1 | 16.4% | 3.75% | -4.2% | 23.6% | 30.9% | -5.45%
COc1ccc(Cl)cc1NC(=O)Nc1ccc(F)c([N+](=O)[O-])c1 | 10% | 38% | 29.2% | -9.8% | 33.5% | 23.8%
COc1cc2ccc3c4c(OC)cc5c(c4c[n+](C)c3c2cc1OC)OCO5 | 88% (active) | 91.3% (active) | 88.3% (active) | 88.7% (active) | 90% (active) | 87.2% (active)
CSc1nc2c(c(=O)[nH]1)N=C(c1ccccc1)CC(c1ccccc1)N2 (configuration not stated) | 7.45% | 14.7% | 17.8% | -0.55% | 22.6% | -5.85%
Clc1ccc(SCSc2ccc(Cl)cc2)cc1 | 16.8% | -7.35% | 6.5% | -33.5% | 6.45% | -0.85%
Cc1n(CC(=O)c2ccccc2)nc2sc(N)n[n+]12 | -50% | -23.9% | -68% | -18.2% | -14.8% | -20.9%
NC(=O)C(Cl)=C(Cl)Cl | 2.85% | 10.4% | -2% | -4.75% | -4.8% | 1.65%
CCc1ccc(N=Nc2c(F)c(F)c(N)c(F)c2F)cc1 | 6.1% | -11.3% | 2.4% | 2.85% | 0.55% | 14.3%
CCOc1nc2c(c(=O)n(C)c(=O)n2C)n1C | 26.9% | -7.55% | -6.25% | 8% | 7.65% | 20.9%
Cc1ccc2c(c1)C(c1cccc3ccccc13)OC2=O (configuration not stated) | 21.6% | 1.65% | 40.2% | 33.3% | 14.2% | 29.4%
CCOC(=O)CCN(CC1CC=CCC1)c1cc(O)c2c(c1O)C(=O)c1ccccc1C2=O (configuration not stated) | -70.6% | -4.75% | -21.5% | -2.55% | 2% | -9.85%
c1ccc2cc(B(c3cccc4ccccc34)c3cccc4ccccc34)ccc2c1 | 14% | -8.75% | -8.4% | -25.6% | -2.25% | -23.9%
O=C1CC(=O)N(C=C2C(=O)NC(=O)NC2=O)C(=S)N1 | -11.9% | -2.15% | -18.6% | 11.2% | 4.6% | 0.45%
Oc1c2cccc1Cc1cccc3c1OCCOCCOCCOCCOc1c(cccc1Cc1cccc(c1O)C3)C2 | 9.1% | 12.8% | 9.45% | 13.8% | 12.4% | -6.05%
Nc1c(S(=O)(=O)O)cc2cc(S(=O)(=O)O)ccc2c1N | 9.9% | -12.6% | 6% | -15.7% | 17.8% | 24.9%
CCOC(=O)/C(=C\c1ccc(N(C)C)cc1)S(=O)(=O)C(F)(F)C(F)(F)C(F)(F)C(F)(F)F | 2% | 9.6% | 6.1% | -9.7% | 4.75% | 15.2%
Cc1ccc2c(c1)SC(c1cc3c(cc1Br)OCO3)S2 (configuration not stated) | -10.7% | -22.1% | 4.65% | 34.9% | 32.5% | -18.4%
Clc1ccc(-c2onc3ccc(Br)cc23)cc1 | -6.65% | -12.3% | -1.15% | -17.9% | -0.75% | 8.5%
C=C(C)C1CC=C(C)[C@](O)(C2(O)C[C@H](C(=C)C)CC=C2C)C1 (some centres not stated) | -0.55% | 6.95% | 26.1% | 23.9% | 6.6% | 9.65%

SMILES | growth inhibition [1] | growth inhibition [2] | growth inhibition [3] | growth inhibition [4] | growth inhibition [5] | growth inhibition [6]
COc1ccc2c(C)cc(N/N=C(\C)c3cn(C)n(-c4ccccc4)c3=O)nc2c1 | -2.25% | -7.1% | -5.95% | 13.2% | -1.8% | 1.65%
O=C(O)c1cccn1-c1ccccc1 | -4.05% | -24.6% | -1.55% | -21.1% | -10.2% | -15.6%
CCC(=O)C1C(=O)CC(=O)C(C)C1c1ccccc1OC (configuration not stated) | -14.8% | -6.6% | 4.5% | 38.5% | 27.8% | 10.4%
CCCCCCCCN(CCCCCCCC)CC(O)c1ccc2cc(Br)c3ccccc3c2c1 (configuration not stated) | 25.9% | 26.2% | 46.5% | 47.1% | 24% | 49.4%
CCOC(=O)[C@H]1Nc2ccc(Cl)cc2[C@H]2c3ccccc3O[C@H]21 | 4.85% | -22.3% | -23.1% | 8.35% | -19.7% | -19.4%
O=C(O)C1CCCCC1O (configuration not stated) | -11.6% | 21.1% | -5.25% | 23.3% | 21.4% | 1.3%
CCCCCC(=O)Cc1cc(O)cc2c1C(=O)Oc1cc(O)c(C(=O)O)c(CCCCC)c1O2 | 26.1% | 7.45% | 32% | 17.8% | 16.4% | 16.9%
N#CCCC1C(=O)CCCC1=O | 0.2% | 9.2% | -0.85% | -13.6% | 6.9% | 12.9%
C=C1C(=O)OC2(C)CCC1CC1OC1(C)CCC=C(C)CCC2O (configuration not stated) | 3.7% | -39.1% | 17.4% | 8% | -17.7% | -39.5%
CC(=O)OC(C)/C=C\C#N (configuration not stated) | -17.9% | 14.3% | 5.25% | -2.65% | 0.35% | 37.8%
CN(C)CC1C2CCC(C2)C1O (configuration not stated) | 2.2% | -20.6% | -7.7% | 8% | -11.7% | 4.4%
O=C(c1ccccc1)c1ccc2ccccc2c1C(=O)O | -8.25% | 9.6% | 4.85% | -69.3% | -5.65% | -17%
COc1c(O)c(/C=C/C(=O)NN)cc2ccoc12 | -4.75% | -10.3% | -25.1% | -16.5% | 15.8% | -23.9%
c1ccc(-c2nc3ccccc3o2)cc1 | 31.3% | 21.4% | 26.9% | 4.25% | 27.4% | 37.4%
OC(CNc1ccc(Cl)cc1)CN1CCOCC1 (configuration not stated) | 77.7% (active) | 15.2% | 14.9% | -1.05% | -3.7% | 42%
O=C(O)c1nccc2c([N+](=O)[O-])cccc12 | -2.4% | 6.4% | 16.6% | -13.5% | -4.4% | -12.9%
COc1ccc(-c2csc(N)n2)cc1OC | 2.15% | -3.9% | 4.4% | -66.7% | -10.4% | 1.9%
O=C1c2ccccc2C(=CC=C2c3ccccc3Sc3ccccc32)c2ccccc21 | 11.9% | 25.9% | -35% | 9.55% | 24.2% | -5.75%
CCCCC(C)(CCN)CCCC | 5.05% | 1.4% | -5.05% | 7.4% | -3% | 0.1%
Cc1csc2n(C)c(=O)c3ccccc3[n+]12 | 16.8% | 9.4% | -20.4% | 4.65% | -1.75% | 32.8%
Cc1ccccc1/C=N/Nc1ccc([N+](=O)[O-])cc1[N+](=O)[O-] | -2.45% | 13.4% | -1.75% | -35.1% | -25.1% | -11.8%
